# Source: PubChem BioAssay
# Only some compounds are listed: those with a hit (about 3.5% of all), similar ones and a draw of the others.
# TEAD-YAP block – TEAD-YAP interaction inhibition. 1.4% of 640,000 active. inhibition, % at 9.12 µM. HEK-TIYL cells, TEAD-Gal4/YAP UAS-luciferase luminescence; in the data active means inhibition above about 32%;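 further: 0% = median of test compound wells and 100% = reference inhibitor wells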
# FBW7 act – human FBW7 E3 ligase activation, primary screen. normalized activity (activation), % at 26.1 µM. 0.13% of 650,000 active. AlphaScreen FBW7–phospho-cyclin E peptide binding, activator screen; in the data active means normalized activity above about 1.9%;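 further: purified mutant Fbw7 with reduced substrate affinity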
# MITF primary – inhibitors of human MITF; inhibition, % at 2.6 µM; 0.91% of 650,000 active; AID 1259374; AlphaScreen MITF homodimerization, bead proximity signal; O75030; in the data active means inhibition above about 50%;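 further: 0% = vehicle wells with protein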
# GPR151 ag – activators of human GPR151 | activation, % at 11.2 µM | PathHunter beta-arrestin GPR151 cells, luminescence | Q8TDV0 | AID 1508602 | 1% of 650,000 active; in the data active means activation above about 4.9%;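 further: 0% = median of compound wells and 100% = cells with positive control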
# Target sequence (Q8TDV0 whole entry, looked up): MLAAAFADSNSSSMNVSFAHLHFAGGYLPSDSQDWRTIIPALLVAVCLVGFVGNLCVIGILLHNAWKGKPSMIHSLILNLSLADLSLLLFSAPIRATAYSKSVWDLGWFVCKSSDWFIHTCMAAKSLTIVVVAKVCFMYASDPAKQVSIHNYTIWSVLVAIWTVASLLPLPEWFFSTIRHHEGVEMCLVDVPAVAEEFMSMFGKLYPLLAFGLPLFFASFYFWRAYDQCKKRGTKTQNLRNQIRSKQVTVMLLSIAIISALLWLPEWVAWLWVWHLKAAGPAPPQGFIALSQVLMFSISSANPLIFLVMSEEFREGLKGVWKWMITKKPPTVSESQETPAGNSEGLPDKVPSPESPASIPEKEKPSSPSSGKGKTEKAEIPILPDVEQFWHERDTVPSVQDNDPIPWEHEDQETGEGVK
# GPR151 conf act – confirmation of human GPR151 activators; shares compounds with GPR151 ag; GPR151 PathHunter beta-arrestin cells, luminescence, 90 min; % of EA-reagent control over plate median; activation, % at 11.2 µM; 6,700 tested, under 10 active;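 active means mean percent activation across replicates above the confirmation screen cutoff of 4.91%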
# GPR119 ag – counter-screen for GPR151 activators: effect on human GPR119 | shares compounds with GPR151 ag | GPR119 PathHunter beta-arrestin cells, luminescence, 90 min; 0 = compound-well median, 100 = enzyme-acceptor control | activation, % at 11.2 µM | 0.3% of 6,700 active;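 active means mean percent activation in the counterscreen above 29.09%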;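 further: counterscreen on off-target GPR119 to flag nonselective hits from the GPR151 activator screen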
# * hit, by the source's call; nt = not tested or not shown; ! = a repeat was not active.
SMILES,TEAD-YAP block,FBW7 act,MITF primary,GPR151 ag,GPR151 conf act,GPR119 ag
COc1ccc(-c2noc(N(C)CC(=O)N3CCN(c4ccccc4OC)CC3)n2)cc1,-6,0,2,6.5*,0,-21
CC1=C(C(=O)OCC2CCCO2)C(c2coc3ccccc3c2=O)C2=C(CC(c3cccs3)CC2=O)N1 (stereo not drawn),-5,0,50,-1,nt,nt
CCOC(=O)c1sc2nc(SCC(=O)c3ccc(Cl)cc3)n(Cc3cccs3)c(=O)c2c1C,10,0,-12,5.1*,1,8
CC(C)Cc1cc(CN2CCC(CO)(CCOc3ccccc3)CC2)[nH]n1,-2,0,-5,2,nt,nt
O=C(NCCC1=CCCCC1)c1cc(S(=O)(=O)NCCc2ccccc2)ccc1F,9,0,-8,9.7*,0,8
Cc1ccc(C(=O)Nc2ccc(-c3noc(-c4ccccc4F)n3)cc2)cc1[N+](=O)[O-],4,1,12,0,nt,nt
Cc1nc2cnc(-c3ccc(O)cc3)cn2c1NC(=O)CC1CCOCC1,24,0,16,12*,0,7
Nc1ccc(-n2ncnc2-c2cccc(-n3ncc4cc(Nc5ccccc5F)ccc43)c2)cc1,-11,0,3,1,nt,nt
CCN(CC)C(=O)c1cn(CCC#N)nc1-c1ccc(OC)c([N+](=O)[O-])c1,-3,0,7,21*,1,5
CCOc1cccc2sc(NC(=O)C3=COCCO3)nc12,-17,0,2,6.6*,0,10
Cc1cc(CC(=N)N)c(C)cc1CC(=N)N,-5,0,6,5.4*,-1,-12
COc1cccc(N2CC(C(=O)NCCc3ccsc3)CC2=O)c1 (stereo not drawn),7,0,1,5.5*,-1,-14
CCc1cc(N2CCN(C)CC2)n2nc3nc(C)cc(C)c3c2n1,-12,0,-4,7.2*,1,11
O=c1c(-c2ccccc2)c(N2CCCCCC2)c1=O,1,0,12,-2,nt,nt
CCN(CC)c1nc(NCCO)nc(N2CCN(c3ccccn3)CC2)n1,5,0,14,7.6*,0,-4
Cc1ccc([N+](=O)[O-])cc1NC(=O)c1c(-c2c(Cl)cccc2Cl)noc1C,-8,0,-10,-1,nt,nt
c1nc(NCC2CCCO2)c2c3c(sc2n1)CCCC3 (stereo not drawn),-2,0,-1,1,nt,nt
Clc1nnc(Cc2cccnc2)c2ccccc12,10,0,4,0,nt,nt
Cn1c(=O)c2c(SCCC3OCCO3)nc(C3CCCCC3)nc2n(C)c1=O,-4,0,-15,7.9*,3,8
COc1cccc(NC(=O)c2ccc(-c3ccsc3)nc2N2CCOCC2)c1,-10,0,3,9.3*,1,4
Cc1ccc(NC(=O)c2cccc(I)c2)cc1[N+](=O)[O-],-24,0,-15,4.9*,1,-7
CCCCN(C)S(=O)(=O)c1ccc(C(=O)Nc2ccc3sc(C)nc3c2)cc1,61*,0,27,5.2*,0,13
S=C1Nc2ccccc2C2CC=NN12 (stereo not drawn),4,0,5,5.7*,-1,-2
Cc1ccccc1C(=O)Nc1sc2c(c1C(=O)O)CCC(C(C)(C)C)C2 (stereo not drawn),13,0,-7,0,nt,nt
Cc1ccc(C(C)C)c(OCCCCn2ccnc2)c1,-1,0,20,1,nt,nt
SMILES,TEAD-YAP block,FBW7 act,MITF primary,GPR151 ag,GPR151 conf act,GPR119 ag
COc1ccc(S(=O)(=O)Nc2ccccc2SC)cc1Br,-3,1,16,5.7*,-1,4
CCC1(c2ccc(Cl)cc2)NC(=O)N(CC(=O)N2CC3(C)CC2CC(C)(C)C3)C1=O (stereo not drawn),6,0,-5,1,nt,nt
N#Cc1ccccc1OCC(=O)N=Nc1c(O)[nH]c2ccccc12,-14,0,5,6.0*,-1,-3
Cc1nn(-c2ccc(Nc3ccc(NC(=O)c4cccc(F)c4)cc3)nn2)c(C)c1C,-22,0,-13,7.6*,3,15
CC(C)N1CCN(Cc2cccn2-c2cccnc2)CC1CCO (stereo not drawn),-5,0,2,-1,nt,nt
Cc1ccc(NC(=O)CC(C)S(=O)(=O)c2ccc3c(c2)OCC(=O)N3)c(Cl)c1 (stereo not drawn),8,0,9,2,nt,nt
COc1cc(CNC(=O)CCCC/C=C/C(C)C)ccc1O,-12,0,-7,7.6*!,0,-6
Cc1n[nH]c(C)c1CCC(=O)N/N=C/c1ccc(Br)cc1,5,0,10,0,nt,nt
Cn1c(CC(=O)NN)nc2ccccc21,8,0,-2,6.2*,1,7
CSc1ccccc1C(=O)Nc1ccc2c(c1)CC(=O)N2,6,0,6,5.3*,0,-3
CCc1sc(C(=O)Nc2nc(C)cs2)cc1C,-35,0,3,-1,nt,nt
CC(=O)n1cc(/C=C2/N=C(c3ccccc3)OC2=O)c2ccccc21,5,0,-9,0,nt,nt
COc1ccc(OC)c(CN2CCOCC2)c1,3,0,1,-1,nt,nt
O=c1oc2ccc(Br)cc2cc1-c1csc(-c2ccc(Cl)cc2)n1,1,0,7,2,nt,nt
CC12CNCC(C)(CN(Cc3ccccc3)C1)C2=O,6,0,1,-1,nt,nt
Cc1ccc(NN=c2c(=O)c3ccccc3c2=O)cc1,-39,0,27,0,nt,nt
CCOc1c(Br)cc(C2C(C(=O)N3CCOCC3)=C(C)NC3=C2C(=O)CCC3)cc1OC (stereo not drawn),4,0,-1,6.2*,0,-1
COCCC(=O)NCC1Cc2c(F)ccc(-c3ccc(C(=O)C4CC4)cc3)c2O1 (stereo not drawn),-25,0,1,-1,nt,nt
NC(=O)C1CCN(C(=O)c2ccc3nc(N4CCCCC4)sc3c2)CC1,-48,0,4,12*,2,8
Fc1ccc(-c2[nH]ncc2CCN2CCOCC2)cc1,10,0,0,9.9*,1,6
CC(CCc1ccccc1)NC(=O)Cn1c(CO)nc2ccccc21 (stereo not drawn),5,0,-11,6.2*,0,10
CCCCN(CC)S(=O)(=O)c1ccccc1,0,0,-27,-1,nt,nt
